Measured values taken from PubChem BioAssay (NCATS).
“And” between values parts separate entries of the source, which are not always exact repeats. Equal values may be shown once. Inconclusive results are not listed. The source made the active and inactive calls. Unless noted, calls come from the whole dose curve; as a rule, active = well fitted curve in the direction sought with a large enough effect; inconclusive = small, poorly fitted or top-dose-only effect, or another doubt; inactive = no such curve, though single readings can be large; an effect the other way counts as inactive or inconclusive.

Key:
[1] = Cell Viability - MRC5 (AID 434; calls by dose curve;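 note: potency is the fitted concentration of half-maximal effect; cells exposed to compound for 40 hours at 37 °C; potency reflects cytotoxicity seen as loss of intracellular ATP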); settings: MRC5 lung fibroblast viability, qHTS
Summary of the method: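 AC50 values come from Hill-equation fits of intracellular ATP loss, measured by CellTiter-Glo luminescence. Normal lung fibroblasts (MRC5) had 40 hr compound treatment at 37 C, normalized between DMSO and 100 uM tamoxifen.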

[2] = Cell Viability - HUV-EC-C (AID 542); settings: HUV-EC-C endothelial cell viability, qHTS; series mostly up to 92.2 µM;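 note: cells exposed to compound for 40 hours; % is set by controls: 0 for no effect and ±100 for the full control effect; nearly all actives have a fitted effect of over 35% in size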
Summary of the method: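 Cells were seeded at 1000 per well and incubated 5 hr at 37 °C before compound addition. After 40 hr at 37 °C, CellTiter-Glo reagent was added for 20 min and luminescence read. AC50 values came from Hill-equation modelling.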

[3] = Cellular Toxicity (caspase-3) HepG2 (AID 654); settings: HepG2 caspase-3 activation, luminescence; series mostly up to 92.2 µM;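 note: cells exposed to compound for 16 hours before reading; 0% = DMSO alone and 100% = caspase signal from 100 µM tamoxifen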
Summary of the method: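 Caspase 3/7 activation in HepG2 is measured as rising luminescence after a 16 hr treatment at 37 °C. Values are scaled between DMSO basal and 100 uM tamoxifen, and AC50 is fitted with the Hill equation.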

[4] = Cellular Toxicity (caspase-3) HUV-EC-C (AID 656); settings: HUV-EC-C cells, caspase-3 activation (apoptosis); series mostly up to 92.2 µM
Summary of the method: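 HUV-EC-C endothelial cells, 1000/well, were pre-incubated 5 hr at 37°C, then exposed to compounds for 16 hr at 37°C. Caspase-Glo 3/7 luminescence was read after 20 min at room temperature. AC50 came from Hill fits, normalized to DMSO and 100 uM tamoxifen.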

[5] = Cellular Toxicity (caspase-3) SHSY5Y (AID 657); settings: SH-SY5Y caspase-3 activation; series mostly up to 91.7 µM
Summary of the method: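 SH-SY5Y human neuroblastoma cells (1500/well) were treated with compounds for 16 h at 37 °C, then Caspase-Glo 3/7 luminescence was read after 1 h at room temperature. Data normalized to DMSO and 10 uM staurosporine; AC50 from Hill fits.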

[6] = Cellular Toxicity (caspase-3) MRC-5 (AID 659); settings: MRC-5 cells, luminescence, normalized: DMSO 0%, 10 µM staurosporine 100%; series mostly up to 91.7 µM
Summary of the method: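 Luminescent Caspase-Glo 3/7 read-out (1 h, room temperature) after a 16 h, 37 °C compound exposure of MRC-5 lung fibroblasts at 1500 cells/well. Concentration-response AC50 from Hill equation; 0% DMSO, 100% 10 uM staurosporine.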

[7] = Cellular Toxicity (caspase-3) Mesangial (AID 660); settings: mesangial cells, normalized: DMSO 0%, 100 µM tamoxifen 100%; series mostly up to 91.7 µM;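 note: combined caspase 3 and 7 activity read by Caspase-Glo luminescence; cells exposed to compound for 16 h before the caspase read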
Summary of the method: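 Seed cells derived from normal human renal glomeruli, incubate 5 h, add compounds across concentrations and incubate 16 h at 37 °C. Caspase 3/7 activation is then quantified by luciferase light, with AC50 derived by Hill modeling.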

[8] = Cellular Toxicity (caspase-3) SK-N-SH (AID 661); settings: SK-N-SH caspase-3 activation, qHTS, DMSO as zero, staurosporine as full; series mostly up to 91.7 µM
Summary of the method: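 Cells were seeded and incubated 5 hr at 37 °C, dosed with compound over a concentration range for 16 hr, then given Caspase-Glo 3/7 reagent for 1 hr at room temperature before luminescence reading.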

[9] = Cellular Toxicity (caspase-3) H-4-II-E (AID 663); settings: H-4-II-E rat hepatoma; Potency: caspase-3 activation; series mostly up to 92.2 µM
Summary of the method: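 Caspase 3/7 activation measured by luminescent aminoluciferin substrate cleavage after 16 hr compound treatment of H-4-II-E cells in complete medium. Increase normalized between DMSO (basal) and 100 uM tamoxifen (100%); Hill-equation AC50 from concentration-response.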

[10] = Cellular Toxicity (caspase-3) N2a (AID 665); settings: N2a cells, luminescence, normalized: DMSO 0%, 10 µM staurosporine 100%; series mostly up to 92.2 µM;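 note: compound exposure lasted 16 h at 37 °C before readout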
Summary of the method: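 Caspase-3/7 activation, measured as increased luminescence from aminoluciferin release, is quantified in mouse N2a cells exposed to compounds for 16 h. Values are normalized to DMSO and 10 uM staurosporine, with AC50 derived by Hill modelling.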

[11] = Cellular Toxicity (caspase-3) NIH 3T3 (AID 666); settings: NIH 3T3 caspase-3 activation, apoptosis/toxicity, 0% DMSO, 100% is 100 µM tamoxifen; series mostly up to 92.2 µM;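 note: 0% = DMSO basal and 100% = 100 µM tamoxifen stimulation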
Summary of the method: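 Cells were plated at 1000 per well and incubated 5 hr at 37°C, then compound was added for 16 hr. Caspase-Glo 3/7 reagent followed for 20 min at room temperature before luminescence was read.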

[12] = Cellular Toxicity (caspase-3) Renal Proximal Tubule (AID 667); settings: renal proximal tubule cells, primary cells freshly taken from rat; Potency: caspase-3 activation; series mostly up to 91.7 µM;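 note: cells exposed to compound for 16 hours at 37 °C before detection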
Summary of the method: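 Primary rat proximal tubule cells, 1000/well, 5 h plating at 37 °C, then compound 16 h at 37 °C. Caspase-Glo 3/7 reagent, 1 h RT, luminescence. Normalized to DMSO (basal) and 10 uM staurosporine (100%); Hill-fit AC50.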

[13] = MultiTox-Fluor Cytotoxicity Assay - LYMP1-001 - Dead Cells (AID 946); settings: LYMP1-001 lymphoblastoid cells, dead-cell protease fluorescence; series mostly up to 92.2 µM;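 note: 0% = DMSO and 100% = tetraoctylammonium bromide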
Summary of the method: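 In this qHTS, 15 uM tetraoctylammonium bromide defined 100% and DMSO defined basal activity. Lymphoblastoid cells (LYMP1-001, 2500 per well) received compound for 16 hr at 37 C before a fluorogenic dead-cell substrate readout at 485/520 nm.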

[14] = MultiTox-Fluor Cytotoxicity Assay - LYMP1-003 - Dead Cells (AID 961); settings: LYMP1-003 lymphoblastoid cells, dead-cell protease fluorescence; series mostly up to 92.2 µM;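 note: 0% = DMSO and 100% = tetraoctylammonium bromide; nearly all actives have a fitted effect of over 70% in size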
Summary of the method: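 Acute toxicity is scored as increased dead-cell protease activity in human lymphoblastoid LYMP1-003 cells after 16 h compound exposure in complete culture medium. Activity is normalized to DMSO basal and 15 uM tetraoctylammonium bromide as full response.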

[15] = MultiTox-Fluor Cytotoxicity Assay - LYMP1-003 - Live Cells (AID 962); settings: LYMP1-003 lymphoblastoid cells, MultiTox-Fluor live-cell protease fluorescence; series mostly up to 92.2 µM;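 note: 0% = DMSO only and full loss = 92 µM tetraoctylammonium bromide; cytotoxic hits lower the live-cell protease signal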
Summary of the method: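 Acute cytotoxicity is scored as a drop in live-cell protease activity in human lymphoblastoid LYMP1-003 cells after 16 hr compound exposure at 37 C. AC50 values come from Hill-equation modelling of concentration-response data.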

[16] = Cell Viability - LYMP1-003 - Assay at 24 hr (AID 963); settings: LYMP1-003 lymphoblastoid cell viability; series mostly up to 92.2 µM;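 note: plate controls were DMSO only for no effect and tetraoctylammonium bromide positive control for full effect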
Summary of the method: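 Cytotoxicity is scored as a concentration-dependent fall in ATP-linked luciferase signal in human lymphoblastoid LYMP1-003 cells treated 24 hr at 37 C in complete culture medium.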

[17] = qHTS Assay for Identification of Small Molecule Inducers of Hypoxia Response (AID 2120; active = well fitted curve in the direction sought with a large enough effect in the signal ratio, with a control signal flat, not every such curve was filed as active; the % refers to the signal ratio; note: 0% is about no effect); settings: hypoxia response reporter cells, beta-lactamase ratio readout; series mostly up to 104 µM
Summary of the method: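 Cell-based qHTS for reporter induction: hypoxia response element controlled beta-lactamase in ME-180 cells. Compounds incubated 17 h at 37 degrees C; activity from blue/green (460/530 nm) ratio, inducers ranked by AC50.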

[18] = molecular target: Peroxisome proliferator-activated receptor alpha (Homo sapiens) (UniProt Q07869); assay: qHTS assay for small molecule agonists of the peroxisome proliferator-activated receptor alpha (PPARalpha) signaling pathway (AID 651778); settings: PathHunter PPARalpha complementation, chemiluminescence, 6 h; max response: stronger effect = higher value; note: % of control where 0% means no effect
Summary of the method: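 Chemiluminescence from complemented enzyme reported PPARalpha activation in cells after 6 hr of compound treatment at 37 C. The detection reagent was incubated for 60 min at room temperature, and compounds were scored as agonists.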

[19] = qHTS assay for small molecule agonists of the antioxidant response element (ARE) signaling pathway measured by Nrf2-dependant transcriptional activity - cell viability counter screen (AID 720653; active = well fitted curve in the direction sought with a large enough effect in the repeat runs; an effect the other way counts as inactive or inconclusive; note: % is set by controls: 0 for no effect and ±100 for the full control effect); settings: ARE-bla HepG2 viability, CellTiter-Glo ATP luminescence, 16 h; max response: stronger effect = lower value
Summary of the method: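 Cytotoxicity counter screen: intracellular ATP quantified by CellTiter-Glo luminescence in the same ARE-bla HepG2 plates, after 16 h compound exposure and a 2 h beta-lactamase substrate step.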

[20] = qHTS assay for cell viability of the p53RE-bla HCT-116 cell line (AID 743292); settings: p53RE-bla HCT-116 viability, ATP luminescence, 16 h; series mostly up to 95 µM; note: % is set by controls: 0 for no effect and ±100 for the full control effect; nearly all actives have a fitted effect of over 55% in size
Summary of the method: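 CellSensor p53RE-bla HCT-116 cells (4,000/well) pre-incubated 5 h at 37 C, then exposed to compounds in DMSO for 16 h at 37 C. Viability read as ATP content by CellTiter-Glo luminescence after 30 min at room temperature.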

Peroxisome proliferator-activated receptor alpha (Homo sapiens), sequence (Q07869 whole entry, looked up): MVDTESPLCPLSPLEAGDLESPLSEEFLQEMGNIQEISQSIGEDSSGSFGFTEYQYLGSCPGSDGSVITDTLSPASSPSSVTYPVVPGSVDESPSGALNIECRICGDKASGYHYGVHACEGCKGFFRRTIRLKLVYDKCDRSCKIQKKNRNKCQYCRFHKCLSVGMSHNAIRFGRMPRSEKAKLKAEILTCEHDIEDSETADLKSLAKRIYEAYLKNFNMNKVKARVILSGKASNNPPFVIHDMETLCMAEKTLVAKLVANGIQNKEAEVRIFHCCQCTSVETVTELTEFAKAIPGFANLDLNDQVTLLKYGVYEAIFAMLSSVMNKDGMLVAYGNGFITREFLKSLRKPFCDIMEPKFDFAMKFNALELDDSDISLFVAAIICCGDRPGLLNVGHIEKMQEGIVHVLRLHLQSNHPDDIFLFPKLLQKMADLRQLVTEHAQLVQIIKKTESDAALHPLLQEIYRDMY

CCCCCCc1ccc(-c2ccc(C#N)cc2)cc1
inactive: Potency [1] > 92 µM | Potency [2] | Potency [3] | Potency [4] | Potency [5] | outcome [6] | outcome [7] | outcome [8] | Potency [9] | outcome [10] | outcome [11] | Potency [12] | Potency [13] | Potency [14] | Potency [15] | Potency [16] | Potency [17] | max response [18] -3.23% | max response [19] -11.9% | Potency [20]

CCCCNCC
inactive: Potency [1] > 92 µM | Potency [2] | Potency [3] | Potency [4] | Potency [5] | outcome [6] | outcome [7] | outcome [8] | Potency [9] | outcome [10] | outcome [11] | Potency [12] | Potency [13] | Potency [14] | Potency [15] | Potency [16] | Potency [17] | max response [18] -6.73% | max response [19] 3.95% | Potency [20]

c1ccc(CSCc2ccccc2)cc1
inactive: Potency [1] > 92 µM | Potency [2] | Potency [3] | Potency [4] | Potency [5] | outcome [6] | outcome [7] | outcome [8] | Potency [9] | outcome [10] | outcome [11] | Potency [12] | Potency [13] | Potency [14] | Potency [15] | Potency [16] | Potency [17] | max response [18] -0.51% | max response [19] -4.18% | Potency [20]

COc1cc(-c2ccc(N=C=O)c(OC)c2)ccc1N=C=O
inactive: Potency [1] > 92 µM | Potency [2] | Potency [3] | Potency [4] | Potency [5] | outcome [6] | outcome [7] | outcome [8] | Potency [9] | outcome [10] | outcome [11] | Potency [12] | Potency [13] | Potency [14] | Potency [15] | Potency [16] | Potency [17] | max response [18] 20.1% | max response [19] 21.7% and 2.99% | Potency [20]

c1ccc2c(c1)ccc1ccccc12
inactive: Potency [1] > 92 µM | Potency [2] | Potency [3] | Potency [4] | Potency [5] | outcome [6] | outcome [7] | outcome [8] | Potency [9] | outcome [10] | outcome [11] | Potency [12] | Potency [13] | Potency [14] | Potency [15] | Potency [16] | Potency [17] | max response [18] -2.79% and 0.0819% | max response [19] -0.337% and -2.44% | Potency [20]

CCCCC(CC)COCCCN (stereo not given)
inactive: Potency [1] > 92 µM | Potency [2] | Potency [3] | Potency [4] | Potency [5] | outcome [6] | outcome [7] | outcome [8] | Potency [9] | outcome [10] | outcome [11] | Potency [12] | Potency [13] | Potency [14] | Potency [15] | Potency [16] | Potency [17] | max response [18] -9.53% | max response [19] -14.9% | Potency [20]

OC1CCCCC1
inactive: Potency [1] > 92 µM | Potency [2] | Potency [3] | Potency [4] | Potency [5] | outcome [6] | outcome [7] | outcome [8] | Potency [9] | outcome [10] | outcome [11] | Potency [12] | Potency [13] | Potency [14] | Potency [15] | Potency [16] | Potency [17] | max response [18] -5.19% | max response [19] 16.5% | Potency [20]
